Test results: PubChem BioAssay (NCATS)
Values joined by “and” are separate entries in the source; they are usually repeats but may differ in a detail not shown here. Equal values may be shown once. Records with an inconclusive call do not appear. Active and inactive are the calls of the source. The call rests on the fitted dose curve; in most records, active means well fitted activation curve with a large enough effect in the signal ratio, with a control signal flat (not every such curve was filed as active); inconclusive means small, poorly fitted or top-dose-only effect, or effect the other way, or a change in a side signal; inactive means flat fitted curve, though single readings scatter; the % refers to the signal ratio.

experiment: qHTS Assay for Identification of Small Molecule Agonists for Hypoxia Response Element Signaling Pathway (AID 914); conditions: ME-180 (cervical carcinoma) HRE-bla reporter, beta-lactamase ratio, CoCl2, 17 h; stronger effect = higher value; further: % of control where 0% means no effect
Outline: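 Read-out: CCF4 FRET ratio of 460nm to 530nm emission (excitation 405nm) after 2.5 hours at room temperature, taken from HRE-bla ME-180 cells that had been exposed to compound and EC50 CoCl2 for 17 hours.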

activation, inactive:
C#CCCCO/N=C1/C[C@@H](O)[C@@H](O)[C@@H]2[C@@H]3C(=O)N(C4CCCCC4)C(=O)[C@H]3CC[C@H]12 7.1%, COc1ccc(COC(=O)N/N=C2/C[C@@H](O)[C@@H](O)[C@@H]3[C@@H]4C(=O)N(c5cccc(Oc6ccccc6)c5)C(=O)[C@H]4CC[C@@H]23)cc1 -7.26%, CO[C@H]1COC(=O)C/C=C\[C@H](C)COC(=O)[C@@H](OCc2ccccc2)/C=C\[C@@H]1C -11.2%, C/C(CCN1CCCCc2nc(C)c(C)cc21)=N\OC[C@@H](C)[C@H](OCc1ccccc1)C(C)C 5.09%, CC(C)=CCC/C(C)=C/CO/N=C1/[C@H]2O[C@@H]2[C@@H](O)[C@H]2[C@H]1CCn1c(=O)n(Cc3cc4c(cc3Cl)OCO4)c(=O)n12 3.23%, C/C(CCN1CCc2nc(-c3ccccc3)c(-c3ccccc3)cc2C1)=N\O[C@@H](C)c1cn([C@H](CO)Cc2ccccc2)nn1 -1.74% and -5.69%, COc1ccc(-c2ccc3c(n2)CCCN3C[C@H](O)CN2CCCc3nc(-c4ccc(Br)cc4)ccc32)cc1 17.4% and 18.3%, CCCNC(=O)OC[C@@H]1O[C@H](CCON=C(C)C)C=C[C@@H]1Oc1ccc(OC)cc1 -3.17%, C/C(CCN1CCc2nc(-c3ccccc3)c(-c3ccccc3)cc2C1)=N\O[C@@H](C)c1cc(-c2c(C)cc(C)cc2C)no1 20.9%, CCOC(=O)CCN1C(=O)[C@H]2[C@@H]3[C@H](O)[C@H](O)CC(=O)[C@H]3CC[C@H]2C1=O 2.87%, C/C(CCN1CCc2nc(-c3ccccc3)c(-c3ccccc3)cc2C1)=N\O[C@@H](C)CN1CCCc2nc(C)c(C)cc21 24.9%, C=CC[C@@H]1C=C[C@@H](O/N=C\C[C@@H]2C=C[C@H](OC(C)=O)[C@H](COC(C)=O)O2)[C@@H](CO)O1 4.01%, CCN1C(=O)[C@H]2[C@H]3[C@H](O)[C@H](O)C/C(=N/O[C@@H](C)c4cn([C@H](CO)Cc5ccccc5)nn4)[C@@H]3CC[C@@H]2C1=O 1.7%
